Numbering of substitutions follows the chain as printed.
Legend:
Test in all cases: PBM; 200 nM protein, PBS
Details in all cases: dsDNA, one strand shown
[1] = molecular target: HOXB4 (Homo sapiens, UniProt P17483 148-234)
[2] = molecular target: HOXB4 (Homo sapiens, UniProt P17483 148-234, V174I)
[3] = molecular target: MSX2 (Homo sapiens, UniProt P35548 130-214, R199I)
[4] = molecular target: MSX2 (Homo sapiens, UniProt P35548 130-214)
[5] = molecular target: MSX2 (Homo sapiens, UniProt P35548 130-214, F161Y)
MSX2 (Homo sapiens, UniProt P35548 130-214, F161Y), sequence (P35548 130-214 F161Y): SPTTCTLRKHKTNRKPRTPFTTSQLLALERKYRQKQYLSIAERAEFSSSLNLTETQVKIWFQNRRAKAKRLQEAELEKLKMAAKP

[6] = molecular target: ALX1 (Homo sapiens, UniProt Q15699 118-204, L144V)
ALX1 (Homo sapiens, UniProt Q15699 118-204, L144V), sequence (Q15699 118-204 L144V): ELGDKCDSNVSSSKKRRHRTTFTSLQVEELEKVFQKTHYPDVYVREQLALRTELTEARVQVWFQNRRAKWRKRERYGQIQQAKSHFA

[7] = molecular target: ALX1 (Homo sapiens, UniProt Q15699 118-204, L144R)
ALX1 (Homo sapiens, UniProt Q15699 118-204, L144R), sequence (Q15699 118-204 L144R): as the sequence (Q15699 118-204 L144V) above, with V27R counted along it

[8] = molecular target: VAX1 (Homo sapiens, UniProt Q5SQQ9 86-172)
VAX1 (Homo sapiens, UniProt Q5SQQ9 86-172), sequence (Q5SQQ9 86-172): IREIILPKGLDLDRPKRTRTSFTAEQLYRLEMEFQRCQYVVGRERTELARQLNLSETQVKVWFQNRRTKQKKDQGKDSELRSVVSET

[9] = molecular target: VAX1 (Homo sapiens, UniProt Q5SQQ9 86-172, T142I)
VAX1 (Homo sapiens, UniProt Q5SQQ9 86-172, T142I), sequence (Q5SQQ9 86-172 T142I): as the sequence (Q5SQQ9 86-172) above, with T57I counted along it

[10] = molecular target: ALX1 (Homo sapiens, UniProt Q15699 118-204)
ALX1 (Homo sapiens, UniProt Q15699 118-204), sequence (Q15699 118-204): as the sequence (Q15699 118-204 L144V) above, with V27L counted along it

[11] = molecular target: VAX1 (Homo sapiens, UniProt Q5SQQ9 86-172, K157R)
VAX1 (Homo sapiens, UniProt Q5SQQ9 86-172, K157R), sequence (Q5SQQ9 86-172 K157R): as the sequence (Q5SQQ9 86-172) above, with K72R counted along it

[12] = molecular target: T1, PAX4 (Homo sapiens, UniProt O43316 9-242, F177V)
T1 sequence: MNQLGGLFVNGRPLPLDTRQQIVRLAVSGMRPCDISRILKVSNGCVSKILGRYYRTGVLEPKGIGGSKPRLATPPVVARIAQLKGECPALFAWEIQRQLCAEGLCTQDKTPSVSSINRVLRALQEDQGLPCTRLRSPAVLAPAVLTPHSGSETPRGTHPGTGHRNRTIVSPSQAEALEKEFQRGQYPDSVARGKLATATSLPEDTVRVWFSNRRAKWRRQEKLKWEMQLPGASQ

[13] = molecular target: T2, PAX4 (Homo sapiens, UniProt O43316 9-242, F177Y)
T2 sequence: T1 sequence with V169Y

[14] = molecular target: SHOX (Homo sapiens, UniProt O15266 103-189)
SHOX, sequence (O15266 103-189): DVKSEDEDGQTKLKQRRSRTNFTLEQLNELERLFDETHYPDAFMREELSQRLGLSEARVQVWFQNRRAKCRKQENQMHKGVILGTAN

[15] = molecular target: ALX3 (Homo sapiens, UniProt O95076 139-225, N203S)
ALX3, sequence (O95076 139-225 N203S): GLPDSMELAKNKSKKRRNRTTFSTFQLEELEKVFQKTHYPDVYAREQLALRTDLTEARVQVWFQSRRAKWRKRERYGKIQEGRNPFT

[16] = molecular target: PITX2 (Homo sapiens, UniProt Q99697 72-157)
[17] = molecular target: PROP1 (Homo sapiens, UniProt O75360 56-141)
PROP1 (Homo sapiens, UniProt O75360 56-141), sequence (O75360 56-141): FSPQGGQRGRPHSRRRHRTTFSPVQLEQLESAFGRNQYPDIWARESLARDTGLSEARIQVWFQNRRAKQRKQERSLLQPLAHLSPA

[18] = molecular target: PROP1 (Homo sapiens, UniProt O75360 56-141, R99H)
PROP1 (Homo sapiens, UniProt O75360 56-141, R99H), sequence (O75360 56-141 R99H): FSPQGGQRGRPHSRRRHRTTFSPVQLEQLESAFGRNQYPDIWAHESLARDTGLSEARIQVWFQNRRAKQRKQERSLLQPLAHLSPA

[19] = molecular target: PROP1 (Homo sapiens, UniProt O75360 56-141, F88S)
PROP1 (Homo sapiens, UniProt O75360 56-141, F88S), sequence (O75360 56-141 F88S): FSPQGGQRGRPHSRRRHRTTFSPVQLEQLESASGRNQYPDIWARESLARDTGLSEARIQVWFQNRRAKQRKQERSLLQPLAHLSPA

[20] = molecular target: T3, NKX2-6 (Homo sapiens, UniProt A6NCS4 118-204)
T3 sequence: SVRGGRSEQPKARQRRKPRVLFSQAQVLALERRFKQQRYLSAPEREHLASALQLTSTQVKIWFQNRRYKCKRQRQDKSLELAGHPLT

[21] = molecular target: T4, NKX2-6 (Homo sapiens, UniProt A6NCS4 118-204, F151L)
T4 sequence: T3 sequence with F34L

HOXB4 (Homo sapiens, UniProt P17483 148-234), sequence (P17483 148-234): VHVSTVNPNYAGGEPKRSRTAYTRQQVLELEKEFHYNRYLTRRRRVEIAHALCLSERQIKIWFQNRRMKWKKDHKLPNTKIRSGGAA
HOXB4 (Homo sapiens, UniProt P17483 148-234, V174I), sequence (P17483 148-234 V174I): as the sequence (P17483 148-234) above, with V27I counted along it
MSX2 (Homo sapiens, UniProt P35548 130-214), sequence (P35548 130-214): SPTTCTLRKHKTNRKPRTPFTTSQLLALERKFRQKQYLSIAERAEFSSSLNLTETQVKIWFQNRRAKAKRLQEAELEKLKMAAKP
MSX2 (Homo sapiens, UniProt P35548 130-214, R199I), sequence (P35548 130-214 R199I): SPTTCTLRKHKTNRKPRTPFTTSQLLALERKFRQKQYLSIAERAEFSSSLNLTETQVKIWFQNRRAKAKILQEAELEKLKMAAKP

AATGTACC
binding signal [1]: 10.2 upbm affinity estimate (log intensity, higher = more binding, comparable within an allelic series) | binding signal [2]: 10.3 upbm affinity estimate (log intensity, higher = more binding, comparable within an allelic series)

GCGCGGGA
binding signal [1]: 7.68 upbm affinity estimate (log intensity, higher = more binding, comparable within an allelic series) | binding signal [2]: 7.49 upbm affinity estimate (log intensity, higher = more binding, comparable within an allelic series) | binding signal [3]: 9.54 upbm affinity estimate (log intensity, higher = more binding, comparable within an allelic series) | binding signal [4]: 9.49 upbm affinity estimate (log intensity, higher = more binding, comparable within an allelic series) | binding signal [5]: 9.51 upbm affinity estimate (log intensity, higher = more binding, comparable within an allelic series)

GCTGGCGA
binding signal [1]: 7.41 upbm affinity estimate (log intensity, higher = more binding, comparable within an allelic series) | binding signal [2]: 7.45 upbm affinity estimate (log intensity, higher = more binding, comparable within an allelic series)

AATTTCTG
binding signal [1]: 9.75 upbm affinity estimate (log intensity, higher = more binding, comparable within an allelic series) | binding signal [2]: 9.62 upbm affinity estimate (log intensity, higher = more binding, comparable within an allelic series)

CGGGAAAG
binding signal [1]: 7.44 upbm affinity estimate (log intensity, higher = more binding, comparable within an allelic series) | binding signal [2]: 7.56 upbm affinity estimate (log intensity, higher = more binding, comparable within an allelic series) | binding signal [6]: 6.35 upbm affinity estimate (log intensity, higher = more binding, comparable within an allelic series) | binding signal [7]: 6.49 upbm affinity estimate (log intensity, higher = more binding, comparable within an allelic series) | binding signal [8]: 7.08 upbm affinity estimate (log intensity, higher = more binding, comparable within an allelic series) | binding signal [9]: 7.2 upbm affinity estimate (log intensity, higher = more binding, comparable within an allelic series) | binding signal [10]: 6.44 upbm affinity estimate (log intensity, higher = more binding, comparable within an allelic series) | binding signal [11]: 7.08 upbm affinity estimate (log intensity, higher = more binding, comparable within an allelic series)

ATATGATG
binding signal [1]: 10 upbm affinity estimate (log intensity, higher = more binding, comparable within an allelic series) | binding signal [2]: 10.1 upbm affinity estimate (log intensity, higher = more binding, comparable within an allelic series)

AGATGATG
binding signal [1]: 10.8 upbm affinity estimate (log intensity, higher = more binding, comparable within an allelic series) | binding signal [2]: 11.1 upbm affinity estimate (log intensity, higher = more binding, comparable within an allelic series)

GCGGCTGA
binding signal [1]: 7.8 upbm affinity estimate (log intensity, higher = more binding, comparable within an allelic series) | binding signal [2]: 7.53 upbm affinity estimate (log intensity, higher = more binding, comparable within an allelic series)

AAGCCAAT
binding signal [1]: 10.3 upbm affinity estimate (log intensity, higher = more binding, comparable within an allelic series) | binding signal [2]: 10.6 upbm affinity estimate (log intensity, higher = more binding, comparable within an allelic series)

CAGAAGGC
binding signal [1]: 7.78 upbm affinity estimate (log intensity, higher = more binding, comparable within an allelic series) | binding signal [2]: 7.7 upbm affinity estimate (log intensity, higher = more binding, comparable within an allelic series)

GAATAATC
binding signal [1]: 11.1 upbm affinity estimate (log intensity, higher = more binding, comparable within an allelic series) | binding signal [2]: 11.3 upbm affinity estimate (log intensity, higher = more binding, comparable within an allelic series)

GATTATTA
binding signal [1]: 12.9 upbm affinity estimate (log intensity, higher = more binding, comparable within an allelic series) | binding signal [2]: 13.5 upbm affinity estimate (log intensity, higher = more binding, comparable within an allelic series) | binding signal [12]: 10.6 upbm affinity estimate (log intensity, higher = more binding, comparable within an allelic series) | binding signal [13]: 11 upbm affinity estimate (log intensity, higher = more binding, comparable within an allelic series)

AGATATTG
binding signal [14]: 8.52 upbm affinity estimate (log intensity, higher = more binding, comparable within an allelic series)

ATTATCCA
binding signal [14]: 9.69 upbm affinity estimate (log intensity, higher = more binding, comparable within an allelic series)

CATATGGG
binding signal [14]: 7.77 upbm affinity estimate (log intensity, higher = more binding, comparable within an allelic series)

AATGGTAC
binding signal [14]: 8.43 upbm affinity estimate (log intensity, higher = more binding, comparable within an allelic series)

AAATATAA
binding signal [14]: 9.24 upbm affinity estimate (log intensity, higher = more binding, comparable within an allelic series)

GAATTAGA
binding signal [14]: 9.8 upbm affinity estimate (log intensity, higher = more binding, comparable within an allelic series)

ATTACTTA
binding signal [1]: 12.1 upbm affinity estimate (log intensity, higher = more binding, comparable within an allelic series) | binding signal [2]: 12.5 upbm affinity estimate (log intensity, higher = more binding, comparable within an allelic series) | binding signal [15]: 8.71 upbm affinity estimate (log intensity, higher = more binding, comparable within an allelic series)

CCGTGCGC
binding signal [1]: 7.73 upbm affinity estimate (log intensity, higher = more binding, comparable within an allelic series) | binding signal [2]: 7.75 upbm affinity estimate (log intensity, higher = more binding, comparable within an allelic series) | binding signal [16]: 7.97 upbm affinity estimate (log intensity, higher = more binding, comparable within an allelic series)

ATTCATGA
binding signal [14]: 8.41 upbm affinity estimate (log intensity, higher = more binding, comparable within an allelic series)

AAATTATC
binding signal [14]: 10.4 upbm affinity estimate (log intensity, higher = more binding, comparable within an allelic series)

TAAATGGA
binding signal [14]: 8.78 upbm affinity estimate (log intensity, higher = more binding, comparable within an allelic series)

GAACTAAA
binding signal [14]: 8.27 upbm affinity estimate (log intensity, higher = more binding, comparable within an allelic series)

AAACTAAG
binding signal [14]: 8.12 upbm affinity estimate (log intensity, higher = more binding, comparable within an allelic series)

GCCTCTCC
binding signal [1]: 7.31 upbm affinity estimate (log intensity, higher = more binding, comparable within an allelic series) | binding signal [2]: 7.24 upbm affinity estimate (log intensity, higher = more binding, comparable within an allelic series) | binding signal [17]: 6.75 upbm affinity estimate (log intensity, higher = more binding, comparable within an allelic series) | binding signal [18]: 6.63 upbm affinity estimate (log intensity, higher = more binding, comparable within an allelic series) | binding signal [19]: 6.67 upbm affinity estimate (log intensity, higher = more binding, comparable within an allelic series)

ATTAAAGC
binding signal [1]: 11.7 upbm affinity estimate (log intensity, higher = more binding, comparable within an allelic series) | binding signal [2]: 11.9 upbm affinity estimate (log intensity, higher = more binding, comparable within an allelic series) | binding signal [20]: 11.1 upbm affinity estimate (log intensity, higher = more binding, comparable within an allelic series)

CCCGAGCC
binding signal [1]: 7.67 upbm affinity estimate (log intensity, higher = more binding, comparable within an allelic series) | binding signal [2]: 7.83 upbm affinity estimate (log intensity, higher = more binding, comparable within an allelic series) | binding signal [20]: 9.42 upbm affinity estimate (log intensity, higher = more binding, comparable within an allelic series) | binding signal [21]: 9.3 upbm affinity estimate (log intensity, higher = more binding, comparable within an allelic series)

Source: paper PMC11006913
